# According to PubChem BioAssay (Tox21):
# Unmarked numbers belong to inactive results. Results filed as inconclusive are left out. A call without a number means that no potency is given here. Activity calls are given as the source filed them. The call rests on the fitted dose curve.
# Tests used:
# [1] = target: Acetylcholinesterase (Homo sapiens) (UniProt P22303); test: Acetylcholinesterase (AChE) small molecule antagonists: colormetric cell-based qHTS assay (AID 1347395); further: nearly all actives have a fitted effect of over 30% in size; further: potency means the concentration at half of the fitted maximal effect
# Sequence of Acetylcholinesterase (Homo sapiens) (P22303 whole entry, looked up): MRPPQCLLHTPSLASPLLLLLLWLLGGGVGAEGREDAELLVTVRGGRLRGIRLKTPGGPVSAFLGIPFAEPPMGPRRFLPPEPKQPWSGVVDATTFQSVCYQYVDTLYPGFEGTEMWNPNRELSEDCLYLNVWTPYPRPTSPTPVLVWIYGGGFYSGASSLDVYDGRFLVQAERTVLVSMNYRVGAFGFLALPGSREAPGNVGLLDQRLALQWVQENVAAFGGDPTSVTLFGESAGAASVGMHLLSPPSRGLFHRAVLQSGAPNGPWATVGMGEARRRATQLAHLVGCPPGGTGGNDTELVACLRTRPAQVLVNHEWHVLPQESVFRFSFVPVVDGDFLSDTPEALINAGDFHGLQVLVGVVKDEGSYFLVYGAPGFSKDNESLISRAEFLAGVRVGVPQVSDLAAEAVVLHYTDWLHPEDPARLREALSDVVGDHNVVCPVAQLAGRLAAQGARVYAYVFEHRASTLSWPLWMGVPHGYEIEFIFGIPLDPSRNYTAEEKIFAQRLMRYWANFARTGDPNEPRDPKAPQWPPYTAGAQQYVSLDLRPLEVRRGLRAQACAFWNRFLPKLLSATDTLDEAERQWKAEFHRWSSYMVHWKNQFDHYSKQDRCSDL
# Procedure, shortened: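 Endogenous AChE of human neuroblastoma SH-SY5Y cells was measured with an Ellman-type DTNB/acetylthiocholine mix. Compound pretreatment lasted 30 min at 37 C; substrate reaction ran 90 min at 37 C.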
# [2] = target: Acetylcholinesterase (Homo sapiens) (UniProt P22303); test: Acetylcholinesterase (AChE) small molecule antagonists: enzyme-based qHTS assay (AID 1347397); details: Potency: AChE enzyme activity inhibition; outcome: AChE enzyme activity inhibition; further: nearly all actives have a fitted effect of over 55% in size; further: potency means the concentration at half of the fitted maximal effect
# Procedure, shortened: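 rhAChE 50 mU/mL (dispensed) + cpd or DMSO, 30 min RT; add DTNB/acetylthiocholine cocktail, 10 min RT; colorimetric thiocholine readout. qHTS, 1536-well format.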
# [3] = target: Acetylcholinesterase (Homo sapiens) (UniProt P22303); test: Acetylcholinesterase (AChE) small molecule antagonists: fluorescence cell-based qHTS assay (AID 1347398); details: Potency: AChE activity; outcome: AChE activity; further: nearly all actives have a fitted effect of over 50% in size; further: potency means the concentration at half of the fitted maximal effect
# Procedure, shortened: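 Read-out is Thiolite Green fluorescence at Ex/Em = 490/520 nm, formed by reaction with thiocholine released when cellular AChE in SH-SY5Y cells hydrolyzes acetylthiocholine. Compounds were preincubated 30 min at 37 C before substrate.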
# [4] = target: Acetylcholinesterase (Homo sapiens) (UniProt P22303); test: Acetylcholinesterase (AChE) small molecule antagonists: enzyme-based qHTS assay with human liver microsomes (AID 1347399); details: Potency: qHTS inhibition; outcome: qHTS inhibition; further: nearly all actives have a fitted effect of over 60% in size
# Procedure, shortened: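 Recombinant human AChE (50 mU/mL in the enzyme mix) and human liver microsomes (0.25 mg/mL final) were preincubated with compound and NADPH (0.25 mg/mL final) for 30 min at 37 C. Acetylthiocholine/DTNB was then added; thiocholine was read colorimetrically after 10 min at room temperature.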
smiles,measurement,setting,value
COc1ccc2nc(S(=O)Cc3ncc(C)c(OC)c3C)[nH]c2c1 (stereo not given),Potency,[1],inactive
same,Potency,[2],inactive
same,Potency,[3],inactive
same,Potency,[4],inactive
Oc1ccc(Cl)c2cccnc12,Potency,[1],inactive
same,Potency,[2],inactive
same,Potency,[3],inactive
same,Potency,[4],inactive
CCOC(=O)/C=C/c1ccccc1,Potency,[1],inactive
same,Potency,[2],inactive
same,Potency,[3],inactive
same,Potency,[4],inactive
CNC[C@H](O)c1ccc(O)c(O)c1,outcome,[1],inactive
same,outcome,[2],inactive
same,outcome,[3],inactive
same,outcome,[4],inactive
CCC(C)(CCC(C)C)C(=O)[O][Sn]([CH3])([CH3])[O]C(=O)C(C)(CC)CCC(C)C (stereo not given),Potency,[1],inactive
same,Potency,[2],inactive
same,Potency,[3],inactive
same,Potency,[4],inactive
CC(Oc1c(Cl)cccc1Cl)C1=NCCN1 (stereo not given),Potency,[1],inactive
same,Potency,[2],inactive
same,Potency,[3],inactive
same,Potency,[4],inactive
C=CC(C)(CCC=C(C)C)OC(=O)c1ccccc1 (stereo not given),Potency,[1],inactive
same,Potency,[2],inactive
same,Potency,[3],inactive
same,Potency,[4],inactive
C=Cc1c(C)c2cc3[nH]c(cc4nc(cc5nc(cc1[nH]2)C(C)=C5CCC(=O)O)C(CCC(=O)O)=C4C)c(C)c3C=C,Potency,[1],inactive
same,Potency,[2],inactive
same,Potency,[3],inactive
same,Potency,[4],inactive
Cc1cccc(Oc2ccccc2)c1,Potency,[1],inactive
same,Potency,[2],inactive
same,Potency,[3],inactive
same,Potency,[4],inactive
CCC(C(=O)OCCN(CC)CC)c1ccccc1 (stereo not given),Potency,[1],inactive
same,Potency,[2],inactive
same,Potency,[3],inactive
same,Potency,[4],inactive
Cc1cn([C@H]2C=C[C@@H](CO)O2)c(=O)[nH]c1=O,Potency,[1],inactive
same,Potency,[2],inactive
same,Potency,[3],inactive
same,Potency,[4],inactive
O=C(O)COC(=O)Cc1ccccc1Nc1c(Cl)cccc1Cl,Potency,[1],inactive
same,Potency,[2],inactive
same,Potency,[3],inactive
same,Potency,[4],inactive
C[Si](C)O[Si](C)C,Potency,[1],inactive
same,Potency,[2],inactive
same,Potency,[3],inactive
same,Potency,[4],inactive
CC(C)c1ccccc1O,Potency,[1],inactive
same,Potency,[2],inactive
same,Potency,[3],inactive
same,Potency,[4],inactive
C/C(=C(\CCO)SS/C(CCO)=C(\C)N(C=O)Cc1cnc(C)nc1N)N(C=O)Cc1cnc(C)nc1N,Potency,[1],inactive
same,Potency,[2],inactive
same,Potency,[3],inactive
same,Potency,[4],inactive
CC(=O)N1CCN(c2ccc(O)cc2)CC1,Potency,[1],inactive
same,Potency,[2],inactive
same,Potency,[3],inactive
same,Potency,[4],inactive
C=CCNCC=C,Potency,[1],inactive
same,Potency,[2],inactive
same,Potency,[3],inactive
same,Potency,[4],inactive
CC(=O)OCC(=O)[C@@]1(O)CC[C@H]2[C@@H]3CCC4=CC(=O)C=C[C@]4(C)[C@H]3[C@@H](O)C[C@@]21C,Potency,[1],inactive
same,Potency,[2],inactive
same,Potency,[3],inactive
same,Potency,[4],inactive
CC(=O)Nc1ccc(C)c(Cl)c1,Potency,[1],inactive
same,Potency,[2],inactive
same,Potency,[3],inactive
same,Potency,[4],inactive
C#CCN(C)Cc1ccccc1,Potency,[1],inactive
same,Potency,[2],inactive
same,Potency,[3],inactive
same,Potency,[4],inactive
Cc1ccc(C(C)(C)O)cc1,Potency,[1],inactive
same,Potency,[2],inactive
same,Potency,[3],inactive
same,Potency,[4],inactive
COC(=O)Cc1cccc2ccccc12,Potency,[1],inactive
same,Potency,[2],inactive
same,Potency,[3],inactive
same,Potency,[4],inactive
Cc1cc2c(s1)Nc1ccccc1N=C2N1CCN(C)CC1,Potency,[1],inactive
same,Potency,[2],inactive
same,Potency,[3],inactive
same,Potency,[4],inactive
O=[N+]([O-])c1ccc(O)c2ncccc12,Potency,[1],inactive
same,Potency,[2],inactive
same,Potency,[3],inactive
same,Potency,[4],inactive
O=C=Nc1cccc(C(F)(F)F)c1,Potency,[1],inactive
same,Potency,[2],inactive
same,Potency,[3],inactive
same,Potency,[4],inactive
C=CCc1ccc(OC)c(OC)c1,Potency,[1],inactive
same,Potency,[2],inactive
same,Potency,[3],inactive
same,Potency,[4],inactive
O=C(c1ccccc1)c1cccc(O)c1,Potency,[1],inactive
same,Potency,[2],inactive
same,Potency,[3],inactive
same,Potency,[4],inactive
Cc1cccc2n[nH]nc12,Potency,[1],inactive
same,Potency,[2],inactive
same,Potency,[3],inactive
same,Potency,[4],inactive
O=C1NCCN1,Potency,[1],inactive
same,Potency,[2],inactive
same,Potency,[3],inactive
same,Potency,[4],inactive
CN(C)CCCN,Potency,[1],inactive
same,Potency,[2],inactive
same,Potency,[3],inactive
same,Potency,[4],inactive
CN1CCN(CCCN2c3ccccc3Sc3ccc(Cl)cc32)CC1,Potency,[1],inactive
same,Potency,[2],inactive
same,Potency,[3],inactive
same,Potency,[4],inactive
COC(=O)c1cc(Cl)ccc1NS(=O)(=O)C(F)(F)F,Potency,[1],inactive
same,Potency,[2],inactive
same,Potency,[3],inactive
same,Potency,[4],inactive
CCc1c(C)cc(N)c(CC)c1N,Potency,[1],39.9 µM (active)
same,Potency,[2],71 µM (active)
same,Potency,[3],39.9 µM (active)
same,Potency,[4],inactive
C[C@H](CCC(=O)O)[C@H]1CC[C@H]2[C@@H]3CC[C@@H]4C[C@H](O)CC[C@]4(C)[C@H]3C[C@H](O)[C@]12C,Potency,[1],inactive
same,Potency,[2],inactive
same,Potency,[3],inactive
same,Potency,[4],inactive
CCCCCCCCC(CCCCCC)C(=O)O (stereo not given),Potency,[1],inactive
same,Potency,[2],inactive
same,Potency,[3],inactive
same,Potency,[4],inactive
Cc1ccc2oc(CN(Cc3ccccc3)C(=O)Nc3c(F)cc(F)cc3F)c(-c3ccc(Cl)cc3)c2c1,Potency,[1],inactive
same,Potency,[2],inactive
same,Potency,[3],inactive
same,Potency,[4],inactive
CCCCCCCCC/C=C/CC1CC(=O)OC1=O (stereo not given),Potency,[1],inactive
same,Potency,[2],inactive
same,Potency,[3],inactive
same,Potency,[4],inactive
CCCC(C)CCC(C)=O (stereo not given),Potency,[1],inactive
same,Potency,[2],inactive
same,Potency,[3],inactive
same,Potency,[4],inactive
CCn1cc(C(=O)O)c(=O)c2cnc(N3CCCC3)nc21,"activity, negative = inhibition",[1],2.45% [at 10.5 µM]
same,"activity change, negative = inhibition",[2],0.534% [at 10.5 µM]
same,"activity change, negative = inhibition",[3],15.4% [at 10.5 µM]
same,"activity change, negative = inhibition",[4],-1.77% [at 10.5 µM]
Cc1c(C(=O)c2c[nH]n(C)c2=O)ccc(S(C)(=O)=O)c1C1=NOCC1,Potency,[1],inactive
same,Potency,[2],inactive
same,Potency,[3],inactive
same,Potency,[4],inactive
CCCCN(CCCC)C(=O)N(CCCC)CCCC,Potency,[1],inactive
same,Potency,[2],inactive
same,Potency,[3],inactive
same,Potency,[4],inactive
O=C(CCCl)NCc1ccccc1,Potency,[1],inactive
same,Potency,[2],inactive
same,Potency,[3],inactive
same,Potency,[4],inactive
Nc1ccc(-c2ccc(F)cc2)cc1,Potency,[1],inactive
same,Potency,[2],inactive
same,Potency,[3],inactive
same,Potency,[4],inactive
CN(C)C,Potency,[1],inactive
same,Potency,[2],inactive
same,Potency,[3],inactive
same,Potency,[4],inactive
COC(=O)c1ccccc1O,Potency,[1],inactive
same,Potency,[2],inactive
same,Potency,[3],inactive
same,Potency,[4],inactive
CCCc1c(OCCCOc2ccc(OCC(=O)O)cc2)ccc(C(C)=O)c1O,Potency,[1],inactive
same,Potency,[2],inactive
same,Potency,[3],inactive
same,Potency,[4],inactive
c1ccc2c(c1)-c1cccc3c1c-2cc1ccccc13,Potency,[1],inactive
same,Potency,[2],inactive
same,Potency,[3],inactive
same,Potency,[4],inactive
O=C(OCC1CO1)C1CCCCC1C(=O)OCC1CO1 (stereo not given),Potency,[1],inactive
same,Potency,[2],inactive
same,Potency,[3],inactive
same,Potency,[4],inactive
CNCC[C@@H](Oc1ccccc1C)c1ccccc1,Potency,[1],inactive
same,Potency,[2],inactive
same,Potency,[3],inactive
same,Potency,[4],inactive
CCCC(=O)OCOC(=O)C1=C(C)NC(C)=C(C(=O)OC)C1c1cccc(Cl)c1Cl (stereo not given),Potency,[1],inactive
same,Potency,[2],inactive
same,Potency,[3],inactive
same,Potency,[4],inactive
CC1=C(/C=C/C(C)=C/C=C/C(C)=C/CO)C(C)(C)CCC1,Potency,[1],inactive
same,Potency,[2],inactive
same,Potency,[3],inactive
same,Potency,[4],inactive
Cc1ccc2nc(-c3ccc(N)cc3)sc2c1S(=O)(=O)O,Potency,[1],inactive
same,Potency,[2],inactive
same,Potency,[3],inactive
same,Potency,[4],inactive
OC[C@H]1O[C@H](O[C@H]2O[C@H](CO)[C@@H](O)[C@H](O)[C@H]2O)[C@H](O)[C@@H](O)[C@@H]1O,Potency,[1],inactive
same,Potency,[2],inactive
same,Potency,[3],inactive
same,Potency,[4],inactive
COC(=O)Nc1ccc(Cl)c(Cl)c1,Potency,[1],inactive
same,Potency,[2],inactive
same,Potency,[3],inactive
same,Potency,[4],inactive
CCO[Si](CCCCl)(OCC)OCC,Potency,[1],inactive
same,Potency,[2],inactive
same,Potency,[3],inactive
same,Potency,[4],inactive
Cc1cc(C)c(C(=O)O)c(C)c1,Potency,[1],inactive
same,Potency,[2],inactive
same,Potency,[3],inactive
same,Potency,[4],inactive
Cc1cccc(C(=O)O)c1[N+](=O)[O-],Potency,[1],inactive
same,Potency,[2],inactive
same,Potency,[3],inactive
same,Potency,[4],inactive
OCC(CO)(CBr)CBr,Potency,[1],inactive
same,Potency,[2],inactive
same,Potency,[3],inactive
same,Potency,[4],inactive
N=c1ccn2c(n1)O[C@H]1[C@H](O)[C@@H](CO)O[C@H]12,Potency,[1],inactive
same,Potency,[2],inactive
same,Potency,[3],inactive
same,Potency,[4],inactive
COc1ccc2nc(N)sc2c1,Potency,[1],inactive
same,Potency,[2],inactive
same,Potency,[3],inactive
same,Potency,[4],inactive
